Among the data in PubChem BioAssay (NCI) are growth values, retold here.

“And” between values parts separate entries of the source, which are not always exact repeats. Equal values may be shown once. This is part of a sample that, as a whole, favours compounds with a hit. Of some 83,000 tested, about 20% had one in any assay.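 Interpretation: 100, growth as untreated; towards 0, rising growth inhibition; 0, no net growth; 0 to -100, cell death. Compounds scoring below 10 were considered active.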 The source made the active and inactive calls.

Test in all cases: NCI-60 one-dose screen, 48 h (100 = growth as untreated, 0 = no growth, -100 = all killed)
The subject of one assay is HT29 colon. The note with it: 10 µM.
The next assay relates to SNB-75 CNS. The note with it: 10 µM.
The test system of another assay is SNB-19 CNS. The note with it: 10 µM.
Another assay deals with U251 CNS. The note with it: 10 µM.
For another assay, the system named is PC-3 prostate. Particulars: 10 µM.
Another assay has as its system SK-MEL-5 melanoma. Particulars: 10 µM.
The test system of a further assay is UACC-62 melanoma. Particulars: 10 µM unless noted.
The next assay relates to LOX IMVI melanoma. Particulars: 10 µM.
In a further assay the test system is SK-MEL-28 melanoma. Particulars: 10 µM.
For the next assay, the system named is SK-MEL-2 melanoma. The note with it: 10 µM.
The subject of another assay is EKVX NSCLC. The note with it: 10 µM.
A further assay concerns SN12C renal. Particulars: 10 µM.
The test system of another assay is UO-31 renal. The note with it: 10 µM.
The test system of another assay is TK-10 renal. Particulars: 10 µM unless noted.
For another assay, the system named is ACHN renal. Particulars: 10 µM.
Another assay concerns CAKI-1 renal. The note with it: 10 µM.
The next assay deals with A498 renal. Particulars: 10 µM.
For a further assay, the system named is HL-60(TB) leukemia. Particulars: 10 µM.
Another assay deals with CCRF-CEM leukemia. The note with it: 10 µM.
Another assay deals with HCT-15 colon. Particulars: 10 µM.

Regarding `NC(Cc1ccccc1)c1ccccc1` (stereo not drawn), the growth is 106% (inactive) and 95.1% (inactive) with HT29 colon; 93.9% (inactive) and 84.8% (inactive) in the assay on SNB-75 CNS; 105% (inactive) and 99.7% (inactive) with SNB-19 CNS; 103% (inactive) and 102% (inactive) with U251 CNS; 84.8% (inactive) and 90% (inactive) with PC-3 prostate; 94.1% (inactive) and 100% (inactive) in the assay with SK-MEL-5 melanoma. In addition, the growth is 99.8% (inactive) and 91.6% (inactive) in the assay on UACC-62 melanoma; 92.2% (inactive) and 97.5% (inactive) in the assay on LOX IMVI melanoma; 101% (inactive) and 110% (inactive) with SK-MEL-28 melanoma; 99.8% (inactive) and 101% (inactive) in the assay with SK-MEL-2 melanoma; 103% (inactive) and 112% (inactive) in the assay on EKVX NSCLC; 102% (inactive) and 101% (inactive) in the assay on SN12C renal. Further, the growth with UO-31 renal is 93.6% (inactive) and 69.8% (inactive); in the assay on TK-10 renal, 101% (inactive) and 103% (inactive); in the assay on ACHN renal, 105% (inactive) and 101% (inactive); in the assay with CAKI-1 renal it was 96.5% (inactive) and 102% (inactive); in the assay on A498 renal, 99.9% (inactive); in the assay on HL-60(TB) leukemia, 102% (inactive) and 107% (inactive). Besides, the growth in the assay with CCRF-CEM leukemia is 110% (inactive) and 90% (inactive).

On to `CC(=O)Nc1c2sscc-2n(C)c1=O`, for which the growth in the assay on HCT-15 colon was -100% (active); in the assay with HT29 colon, -76.2% (active); with SNB-75 CNS it was -98.3% (active); in the assay on SNB-19 CNS, -100% (active); with U251 CNS, -100% (active); in the assay with PC-3 prostate, -95.9% (active). Moreover, the growth in the assay with SK-MEL-5 melanoma is -100% (active); with UACC-62 melanoma it was -99.2% (active); in the assay on LOX IMVI melanoma, -98.3% (active); in the assay with SK-MEL-2 melanoma, -76% (active); in the assay on EKVX NSCLC it was -98.8% (active); in the assay on SN12C renal, -98.5% (active). The growth is -100% (active) in the assay on UO-31 renal; -100% (active) in the assay on TK-10 renal; -100% (active) with ACHN renal; -100% (active) in the assay on CAKI-1 renal; -53% (active) in the assay with HL-60(TB) leukemia; -58.3% (active) with CCRF-CEM leukemia.

In the case of `O=[N+]([O-])/C=C/c1ccc([N+](=O)[O-])cc1`, the growth is -46.8% (active) and 72.9% (inactive) with HT29 colon; 48.7% (inactive) and 90.1% (inactive) in the assay with SNB-75 CNS; 72.6% (inactive) and 96.2% (inactive) with SNB-19 CNS; -16.5% (active) and 87.8% (inactive) with U251 CNS; 43.4% (inactive) and 92% (inactive) with PC-3 prostate; 97.9% (inactive) in the assay with SK-MEL-5 melanoma. Besides, the growth is 71.5% (inactive) and 81.1% (inactive) with UACC-62 melanoma; -90.1% (active) and 70% (inactive) in the assay with LOX IMVI melanoma; 82.2% (inactive) and 103% (inactive) with SK-MEL-28 melanoma; -43.8% (active) and 79.7% (inactive) with SK-MEL-2 melanoma; 78.2% (inactive) and 84.1% (inactive) with EKVX NSCLC; -82.9% (active) and 62.7% (inactive) with UO-31 renal. Moreover, the growth with TK-10 renal is 18.8% (inactive) and 88.6% (inactive); with ACHN renal it was 21.5% (inactive) and 76.4% (inactive); in the assay on CAKI-1 renal, 38.8% (inactive); in the assay with HL-60(TB) leukemia, 17.1% (inactive) and 55.2% (inactive); with CCRF-CEM leukemia it was 34.8% (inactive).

`CC(Cc1ccc2c(c1)OCO2)NN` (stereo not drawn): the growth was 98.7% (inactive) with HT29 colon; 90.6% (inactive) with SNB-75 CNS; 105% (inactive) in the assay on SNB-19 CNS; 88.9% (inactive) in the assay on U251 CNS; 76.3% (inactive) with PC-3 prostate; 93.6% (inactive) with SK-MEL-5 melanoma. Also, the growth in the assay with UACC-62 melanoma is 95.6% (inactive); with LOX IMVI melanoma, 92.2% (inactive); in the assay on SK-MEL-28 melanoma, 105% (inactive); in the assay on SK-MEL-2 melanoma, 101% (inactive); in the assay with EKVX NSCLC it was 84.2% (inactive); in the assay on UO-31 renal it was 96.7% (inactive). Besides, the growth was 93% (inactive) in the assay with TK-10 renal; 98.7% (inactive) in the assay on ACHN renal; 77.2% (inactive) with A498 renal; 81.8% (inactive) with HL-60(TB) leukemia; 84.1% (inactive) with CCRF-CEM leukemia.

Regarding `CN(C)CC1(N)C(=O)NC(=O)NC1=O`, the growth was 99.6% (inactive) in the assay on HT29 colon; 89.7% (inactive) with SNB-75 CNS; 102% (inactive) in the assay on SNB-19 CNS; 96.3% (inactive) in the assay with U251 CNS; 93.5% (inactive) in the assay with PC-3 prostate; 95.1% (inactive) with SK-MEL-5 melanoma. Further, the growth is 97.5% (inactive) in the assay on UACC-62 melanoma; 104% (inactive) in the assay with LOX IMVI melanoma; 95.1% (inactive) with SK-MEL-28 melanoma; 101% (inactive) with SK-MEL-2 melanoma; 103% (inactive) in the assay with EKVX NSCLC; 96.8% (inactive) in the assay with SN12C renal. Besides, the growth with UO-31 renal was 96.3% (inactive); in the assay with TK-10 renal it was 97.9% (inactive); in the assay with ACHN renal it was 101% (inactive); with CAKI-1 renal, 96.4% (inactive); in the assay with HL-60(TB) leukemia, 97.5% (inactive); in the assay on CCRF-CEM leukemia, 99.1% (inactive).

Consider `S=C=NCCc1ccccc1`, for which the growth in the assay on HCT-15 colon was 51.7% (inactive); in the assay with HT29 colon, 31.9% (inactive); with SNB-75 CNS, 54.2% (inactive); with SNB-19 CNS it was 54.3% (inactive); with U251 CNS, 46.5% (inactive); in the assay with PC-3 prostate, 64.2% (inactive). Also, the growth is -28.2% (active) with SK-MEL-5 melanoma; 55% (inactive) in the assay with UACC-62 melanoma; 32.2% (inactive) in the assay with LOX IMVI melanoma; 104% (inactive) in the assay on SK-MEL-2 melanoma; 127% (inactive) in the assay with EKVX NSCLC; 51.3% (inactive) with UO-31 renal. For the same molecule, the growth is 78.9% (inactive) in the assay on TK-10 renal, 72% (inactive) with ACHN renal, 9.55% (active) with HL-60(TB) leukemia and 16.7% (inactive) with CCRF-CEM leukemia.

Consider `C=NCC#N`, for which the growth was 83.6% (inactive) and 103% (inactive) in the assay on HT29 colon; 91.4% (inactive) and 88.2% (inactive) in the assay on SNB-75 CNS; 102% (inactive) and 108% (inactive) in the assay on SNB-19 CNS; 102% (inactive) and 107% (inactive) with U251 CNS; 96.3% (inactive) and 122% (inactive) in the assay on PC-3 prostate; 106% (inactive) and 102% (inactive) with SK-MEL-5 melanoma. Further, the growth with UACC-62 melanoma is 107% (inactive) and 104% (inactive); in the assay on LOX IMVI melanoma it was 102% (inactive) and 111% (inactive); in the assay on SK-MEL-28 melanoma, 123% (inactive) and 108% (inactive); in the assay with SK-MEL-2 melanoma it was 96.9% (inactive) and 82.2% (inactive); in the assay with EKVX NSCLC, 115% (inactive); in the assay on SN12C renal, 99.9% (inactive) and 99.6% (inactive). Further, the growth in the assay on UO-31 renal was 87.1% (inactive) and 91.8% (inactive); with TK-10 renal, 100% (inactive) and 90% (inactive); in the assay on ACHN renal it was 96.7% (inactive) and 105% (inactive); with CAKI-1 renal, 98.1% (inactive) and 115% (inactive); in the assay on HL-60(TB) leukemia, 99.1% (inactive) and 112% (inactive); with CCRF-CEM leukemia it was 118% (inactive).
